# In all, about 52,000 compounds went through this assay and about 4,300 (8.3%) were called active. What follows is part of a selection rich in actives, with near analogues and random picks from the rest. Unmarked numbers belong to inactive results. Rule as the data show it: active = survival mostly below about 52% (no sharp cut-off); inactive = mostly above about 56%.
# Test system: DeltatarO mutant
# Assay: growth inhibition of S. aureus wild type versus tarO mutant, primary screen, teichoic acid synthesis inhibitors, RN4220, OD600 (AID 463173)
# Conditions: OD600, 18 h, stronger effect = lower value, screened at 18.75 µg/mL (by protocol)
row,Compound,survival
1,COCCn1c(C)cc(O)c(C(c2ccccc2Cl)N2CCN(c3ccccc3)CC2)c1=O (centres undefined),87%
2,Fc1ccc(-c2cn3cc(Cc4ccc(Cl)cc4)sc3n2)cc1,55%
3,COC(=O)c1ccc([C@H]2Nc3ccc(S(=O)(=O)Nc4cccc(C)c4)cc3[C@H]3C=CC[C@H]32)cc1,50%
4,Cc1sc2ncn(CC(=O)N3CCN(c4cccc(Cl)c4)CC3)c(=O)c2c1S(=O)(=O)N1CCN(c2ncccn2)CC1,63%
5,CCOC(=O)c1cccc2c1N[C@@H](c1ccc(F)cc1)[C@H]1CC=C[C@@H]21,4% (active)
6,Cc1ccc(C2=NN(CC(=O)NCCC(C)C)C(=O)CC2)cc1,37% (active)
7,Cc1ccc(CNC(=O)c2cnn3c(C)c(Cc4c(F)cccc4Cl)c(C)nc23)cc1,70%
8,COc1cccc(CNC(=O)CSc2n[nH]c(-c3ccccc3Cl)n2)c1,60%
9,Cc1cccc(NC(=O)N2CCN3CCCCC3C2)c1C (centres undefined),77%
10,Cc1ccc(C(=O)Nc2c(C)nc3ccccn3c2=O)cc1,74%
11,CCOC(=O)c1cnc2ccc(OC)cc2c1Nc1ccc(OCc2ccccc2Cl)cc1,8% (active)
12,Cc1ccc(C)c(N2CCN(C(=O)c3ccc4c(=O)n(CCc5ccccc5)c(=O)[nH]c4c3)CC2)c1,55% (active)
13,O=C(Cn1ncc2c3ccccc3n(Cc3ccc(Cl)cc3)c2c1=O)NC1CCCCCC1,96%
14,O=C(NCCc1ccccc1)c1cnc2sc(N3CCOCC3)nn2c1=O,100%
15,COc1ccc(C2=Nc3ccc(OC(F)(F)F)cc3NC(c3cccnc3)=N2)cc1,67%
16,COc1ccc(-c2nc3ccc(NS(=O)(=O)c4ccc(C)cc4)cc3o2)cc1,45%
17,COCCN(C(=O)c1ccco1)c1nnc(-c2ccc(F)cc2)s1,58%
18,CCCN1C(=O)CN(C2CCCCCC2)C(=O)C1c1ccc(OCC)c(OC)c1 (centres undefined),109%
19,O=C(CCCCn1c(=O)c2ccccc2n(Cc2ccccc2Cl)c1=O)NCc1ccc2c(c1)OCO2,78%
20,CCOC(=O)c1ccc(NC(=O)CSc2ccc(-c3sc(C)nc3C)nn2)cc1,37% (active)
21,Cc1ccc(C)c(NC(=O)CC2NCCNC2=O)c1 (centres undefined),79%
22,CN(C)S(=O)(=O)c1ccc(C(=O)NCCSc2c(-c3ccc(Cl)cc3)[nH]c3ccccc23)cc1,67%
23,O=C(O)CSCCn1cccn1,93%
24,Cc1cccc(CNC(=O)c2sc3ncnc(N(C)C4CCCCC4)c3c2C)c1,46% (active)
